Compound activity (PubChem)
The list is not random: actives were taken first. Their share in the collection is about 11%.
NIH3T3 tox = cytotoxic compounds in NIH 3T3 cells | hit rate 4.3% among 94,000 | Potency, µM (doses to about 96.7 µM), inactives show at the top dose activity change, negative = cytotoxicity, most hits filed as inhibitors | NIH 3T3 viability, CellTiter-Glo ATP luminescence, 48-72 h | AID 1345082; further: nearly all actives have a fitted effect of over 55% in size
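Cytotoxicity is measured as loss of cellular ATP: NIH 3T3 cells (400/well) are exposed to compound for 48 or 72 hr at 37 °C, then CellTiter-Glo luminescence is imaged after 10 min at room temperature.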
HEK293 tox = HEK 293 cell cytotoxicity; HEK 293 viability, ATP luminescence (CellTiter-Glo), 48-72 h; Potency, µM (doses to about 115 µM), for the others: at the top dose activity change, negative = cytotoxicity, actives largely listed as inhibitors; hit rate 6.6% among 94,000; AID 1345083; further: nearly all actives have a fitted effect of over 60% in size
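qHTS cytotoxicity; HEK 293, 250 cells/well; compound pinned; 48 or 72 hr, 37 degree Celsius, 5% CO2, 95% humidity; CellTiter-Glo, 10 min RT; luminescence (ATP).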
NPR1 antag = human Npr1 receptor antagonism | HEK293 hNpr1 GloSensor cGMP, ANP-stimulated luminescence | Potency, µM (titrated, usually from 46.3 µM), for the others: at the top dose activity change, negative = inhibition, hits mostly inhibitors | hit rate 1.6% among 76,000 | AID 1347048; calls by dose curve; further: nearly all actives have a fitted effect of over 60% in size
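Compound pre-incubated 30 min at room temperature on GloSensor-loaded HEK293 cells stably carrying hNpr1 and the pGS-40F cGMP biosensor. Stimulation uses hNppA at 0.1 nM final; luminescence is taken at baseline and 20 min post-agonist.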
FLuc inh = blocks purified firefly luciferase enzyme activity; P08659; purified P. pyralis luciferase, luminescence, biochemical; Potency, µM (series often up to 115 µM), actives largely listed as inhibitors; hit rate 2.5% among 76,000; AID 1347043; further: nearly all actives have a fitted effect of over 65% in size
Target sequence (P08659 whole entry, looked up): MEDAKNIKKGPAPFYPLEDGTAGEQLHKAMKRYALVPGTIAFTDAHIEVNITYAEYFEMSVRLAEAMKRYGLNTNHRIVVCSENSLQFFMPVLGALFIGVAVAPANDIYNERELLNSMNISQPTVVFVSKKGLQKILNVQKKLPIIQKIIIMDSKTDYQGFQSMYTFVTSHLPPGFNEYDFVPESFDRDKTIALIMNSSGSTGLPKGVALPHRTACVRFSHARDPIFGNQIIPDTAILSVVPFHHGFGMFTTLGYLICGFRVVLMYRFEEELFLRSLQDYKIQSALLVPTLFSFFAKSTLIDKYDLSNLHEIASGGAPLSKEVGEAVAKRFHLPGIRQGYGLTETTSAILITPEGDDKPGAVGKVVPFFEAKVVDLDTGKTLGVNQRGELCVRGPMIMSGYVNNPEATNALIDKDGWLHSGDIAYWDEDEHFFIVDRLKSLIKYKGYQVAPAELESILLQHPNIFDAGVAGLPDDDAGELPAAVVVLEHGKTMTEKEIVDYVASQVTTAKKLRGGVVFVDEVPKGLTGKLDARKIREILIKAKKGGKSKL
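FLuc 10nM, D-luciferin 10uM, ATP 10uM, Mg acetate 10mM, Tris acetate pH 7.5, Tween/BSA; cpd qHTS; enzyme added last; CCD luminescence.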
Starred values were filed as active, the others as inactive; i = inactive; ? = inconclusive; · = no result given; [ ] = another dose, or the depositor's remark. Unless noted, the call rests on the fitted dose curve; in most records, active means well fitted curve in the direction sought with a large enough effect; inconclusive means small, poorly fitted or top-dose-only effect, or another doubt; inactive means no such curve, though single readings can be large; an effect the other way counts as inactive or inconclusive. On the % scale 0 is the no-effect control and ±100 the full control effect; potency means the concentration at half of the fitted maximal effect.

SMILES	NIH3T3 tox	HEK293 tox	NPR1 antag	FLuc inh
COCCNC(=O)C1(C)CN(Cc2ccccc2)Cc2ccc(NCC(C)C)nc21 (stereo not drawn)	22µM*	40µM*	-12%[70.6 µM]	i
O=C(c1ccccc1F)N1CCC2(CC1)C(=O)NCN2Cc1ccc(Cl)cc1	-19%	?	0%	i
COc1ccccc1CN1Cc2[nH]cnc2C[C@H]1c1nc(-c2cccc(C)c2)no1	71µM*	63µM*	-26%[70.6 µM]	i
CCCCn1ccnc1C1CCCN(C(=O)c2ncc(F)cc2F)C1 (stereo not drawn)	-12%	-25%	-2%	i
CC1=C[C@@H](CNC(=O)c2cnccn2)[C@H](C(C)C)C[C@H]1CC(=O)NCCN1CCOCC1	-3%	-5%	1%	i
Cc1ccc(-c2ccccc2CN)c(C)c1	100µM*	112µM*	·	·
O=C(Nc1ccccc1Cl)c1ccc2nnc(C3CCOCC3)n2c1	-27%	-2%	·	·
C[C@H](C(=O)N1CCCC1)[C@@H]1CC[C@@]2(C)Cc3sc(-c4ccsc4)nc3[C@@H](C)[C@@H]2[C@H]1O	-26%	?	-19%	11µM*
COCCOC1CCOC2(CCN(S(=O)(=O)c3c(C)noc3C)CC2)C1 (stereo not drawn)	-13%	-3%	7%	i
O=C(Nc1ccccc1Cl)C1CCCN(Cc2cccc(-c3ccc(F)cc3F)c2)C1 (stereo not drawn)	35µM*	32µM*	·	·
COc1ccc(C(=O)Nc2nc3c(s2)C[C@@H]2[C@](C)(CO)[C@H](O)CC[C@@]2(C)[C@@H]3CC(=O)N(C)Cc2ccccc2)cc1	?	?	-15%	i
COC(=O)[C@@H]1Cc2c([nH]c3ccccc23)[C@H]2C[C@@H](NCCNC(C)=O)C[C@@H](c3ccc(C)cc3)N21	28µM*	28µM*	-12%	i
Fc1ccccc1CCNc1cc(Cl)nc2ccnn12	?	?	-7%[70.6 µM]	?
O=C(C1CCN(Cc2ccccc2-c2cccnc2)CC1)N1CCOCC1	?	-5%	·	·
O=C(CCC1CCN(C(=O)c2ccccn2)CC1)N1CCC(Cc2ccccc2)CC1	-37%	?	-17%	i
CC1(C(=O)Nc2ccccc2)CN(Cc2ccccc2)Cc2ccc(N3CCOCC3)nc21 (stereo not drawn)	?	?	-2%	i
Clc1ccccc1C1Cn2cnc(-c3nc(-c4ccccn4)no3)c2CO1 (stereo not drawn)	?	?	-14%	25µM*
N#Cc1cccc(NC(=O)N2Cc3[nH]cnc3C[C@H]2c2nc(-c3ccc(Cl)cc3)no2)c1	79µM*	?	-19%	i
COCCn1c(C)cnc1CC1CCN(S(=O)(=O)c2c(C)noc2C)C1 (stereo not drawn)	-21%	-12%	·	·
CN1C(=O)COC[C@@H]1[C@H](O)c1ccc(NC(=O)c2ccc3c(c2)OCO3)cc1	-23%[174 µM]	-19%[172 µM]	2%[70.6 µM]	?
O=C(C1CCCN1C(=O)NC1CCCC1)N1CCC(c2ccccc2)CC1 (stereo not drawn)	?	-18%	·	·
CCOc1ccccc1CN1C[C@@H]2C(=O)N(CCN3CCc4ccccc4C3)C(=O)[C@@H]2C1	-25%	?	-10%	i
COCCNC(=O)Cc1ccc(N(Cc2ccccc2)C(=O)c2ccco2)cc1	-4%	-1%	7%	i
Cc1ccc(Cl)cc1NC(=O)NCC1CCOCC1	i	5%	3%	i
COc1cccc(CC2(CO)CCCN(c3ccc(-c4nccn4C)nn3)C2)c1 (stereo not drawn)	?	20µM*	-10%	i
SMILES	NIH3T3 tox	HEK293 tox	NPR1 antag	FLuc inh
CNC(=O)[C@@H]1CN(C(=O)c2cc(OC)cc(OC)c2)C[C@H]1COC	-16%	-6%	2%	i
CC1(c2noc(C3CC3)n2)CCN(C(=O)CCc2nc3ccc(Cl)cc3[nH]2)CC1	-23%	?	-20%	i
Cc1ccc(C2Cn3nnc(-c4noc(COc5cccc(C)c5)n4)c3CO2)cc1 (stereo not drawn)	-8%	-14%	-21%	i
CC1=C[C@@H](CN2CCN(c3ccccc3)CC2)[C@H](C(C)C)C[C@H]1Cc1nnc(-c2cncn2C)o1	?	35µM*	0%	i
CN(C)[C@@H]1CN(Cc2cc(F)c(F)c(F)c2)CC[C@@H]1CNC(=O)C1CC1	-16%	-4%	7%	i
COCCN1C(=O)Cc2ccccc2C1C(=O)NCc1cccc(Cl)c1 (stereo not drawn)	-8%	-5%	-5%	i
COc1cccc(-c2ccc(C(=O)N3CCC(C(=O)N4CCOCC4)CC3)cc2)c1	-23%	-11%	·	·
CC1(CNc2ccccc2)COc2ccc(C(=O)Nc3ccc4[nH]ccc4c3)cc2N1 (stereo not drawn)	40µM*	?	-28%[70.6 µM]	10µM*
Cc1cc(C(=O)NC[C@@H]2CC[C@H]3C[C@@H]2C3(C)C)ccc1Cl	35µM*	?	?	i
Cc1ccsc1-c1[nH]nc2ncc(-c3ccc(F)cc3)nc12	?	71µM*	-10%[70.6 µM]	i
O=C(NCC1CCCCC1)c1ccc2oc(-c3ccccn3)nc2c1	1%	-3%	·	·
COc1ccc(-c2cnc3[nH]cc(CC(=O)N4CCCC4)c3c2)cc1	7.9µM*	71µM*	?	22µM*
CC(=O)N1CCN(C[C@@H]2C=C(C)[C@H](Cc3nnc(-c4cncn4C)o3)C[C@H]2C(C)C)CC1	?	?	1%	i
c1ccc(-c2nc(-c3ccc(OC4CNC4)cc3)no2)cc1	16µM*	?	?	4µM*
CCc1nncn1C1CCN(C(=O)c2ccc(C)c(C)c2)CC1	-16%	-7%	-8%	i
CCNC(=O)N1CCCC(c2noc(COc3ccccc3F)n2)C1 (stereo not drawn)	-17%	-4%	1%	35µM*
COc1ccc(CN2CC3(CCN(S(=O)(=O)c4ccc(F)cc4)CC3)C2=O)cc1	-23%	89µM*	-4%	i
Cc1ccccc1C(=O)N1CCC(N2C(=O)c3c(c(C)nn3-c3ccccc3)C2C)C1 (stereo not drawn)	?	45µM*	·	·
Cc1ccc2c(c1)N(CCCC(=O)N1CCC(C)(c3noc(-c4ccccc4)n3)CC1)C(=O)CO2	?	32µM*	·	·
COc1ccc(CNc2cc(Cl)nc3ccnn23)cc1	?	71µM*	-24%[70.6 µM]	i
COc1ccc(-c2nc3cc(C(=O)NCCc4ccccc4)ccc3o2)cn1	-12%	?	·	·
Cn1ccc(C(=O)N2CC(CNc3ccccc3)C3(C2)CN(c2ccccc2)C3)n1 (stereo not drawn)	?	63µM*	?	i
O=C(NCc1cccc(Cl)c1)[C@@H]1CCCN1c1nccc(Nc2ccccc2Cl)n1	?	35µM*	·	·
CC(=O)N1CCC(N2C(=O)C3(CCCC3)C2c2scnc2C)CC1 (stereo not drawn)	?	i	4%	i
O=C1c2cnc(-c3ccccc3OCc3ccccc3)nc2OCCN1CC1CC1	-17%[138 µM]	?	-1%[70.6 µM]	?
Cc1ccccc1C(=O)N(C)Cc1ccc(F)cc1	-15%[138 µM]	-29%[172 µM]	25%[70.6 µM]	i
